Source: PubChem
An excerpt weighted towards active compounds, which were near 6.3% of everything screened.
Gal4-VP16 FLuc: VP16 counterscreen qHTS for inhibitors of ROR gamma transcriptional activity | Drosophila S2 Gal4-VP16 UAS-luciferase, luminescence, 20 h | Potency, µM (highest dose often 53.6 µM), for the others: at the highest dose activity, negative = inhibition, usual class: inhibitors | hit rate 3.5% among 310,000 | AID 2546, 2010;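 further: Gal4-VP16 expression switched on by copper sulfate through the metallothionein promoter; on the % scale 0 is the no-effect control and ±100 the full control effect; nearly all actives have a fitted effect of over 50% in size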
RORgamma inh: qHTS for inhibitors of ROR gamma transcriptional activity | Nuclear receptor ROR-gamma (Mus musculus), P51450 | hit rate 5.4% among 310,000 | Drosophila S2 Gal4-RORgamma UAS-luciferase reporter, 20 h | AID 2551, 2010 | Potency, µM (series often up to 53.6 µM), inactives show top-dose activity change, negative = inhibition, usual class: inhibitors; further: on the % scale 0 is the no-effect control and ±100 the full control effect; nearly all actives have a fitted effect of over 60% in size
Target sequence (P51450 whole entry, looked up, the tested form may be a part): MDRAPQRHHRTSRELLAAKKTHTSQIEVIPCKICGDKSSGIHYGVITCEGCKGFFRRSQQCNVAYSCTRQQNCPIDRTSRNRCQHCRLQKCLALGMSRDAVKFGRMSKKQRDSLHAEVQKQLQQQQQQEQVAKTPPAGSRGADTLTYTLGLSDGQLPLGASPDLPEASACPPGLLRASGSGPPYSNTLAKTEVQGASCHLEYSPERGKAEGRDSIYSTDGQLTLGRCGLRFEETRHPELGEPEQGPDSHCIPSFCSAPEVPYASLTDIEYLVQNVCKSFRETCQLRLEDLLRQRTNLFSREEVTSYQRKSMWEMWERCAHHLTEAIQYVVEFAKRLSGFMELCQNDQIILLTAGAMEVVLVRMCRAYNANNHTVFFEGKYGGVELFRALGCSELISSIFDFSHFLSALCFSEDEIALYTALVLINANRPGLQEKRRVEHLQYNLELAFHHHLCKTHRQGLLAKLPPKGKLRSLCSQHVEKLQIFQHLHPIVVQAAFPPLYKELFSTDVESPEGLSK
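Luminescence from a UAS-regulated Photinus luciferase reporter in stably transfected Drosophila Schneider cells is measured; decreased signal marks ROR gamma inhibition. Fusion expression is induced by 700 uM copper sulfate for 20 hr.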
HepG2 tox: qHTS for Inhibitors of TGF-b: Cytotox Counterscreen; Potency, µM (top dose mostly 46.1 µM), without a hit: at the top dose activity change, negative = cytotoxicity, usual class: cytotoxic; HepG2 CAGA-GFP viability, ATP luminescence, 18 h; hit rate 0.76% among 410,000
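HepG2 CAGA-GFP cells (1000/well, DMEM with 1% FBS) received compound, then TGF-beta at 500 pg/mL final, and were incubated 18 hours at 37 degrees C. Viability was read by CellTiter-Glo luminescence. Media-only wells were set as complete cell-killing and DMSO as no toxicity.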
ATXN2 expr inh: Primary qHTS for Inhibitors of ATXN expression | HEK-293 ATXN2-luciferase reporter, luminescence, 24 h | Potency, µM (series often up to 57 µM), for inactives: at the top dose activity change, negative = inhibition, most hits filed as inhibitors | hit rate 0.72% among 360,000; further: on the % scale 0 is the no-effect control and ±100 the full control effect; nearly all actives have a fitted effect of over 55% in size
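qHTS (up to 57 uM final) was run with 24 h compound exposure of reporter cells at 37 °C. Each well was multiplexed: SteadyGlo luminescence measured ATXN2-luciferase expression after a fluorogenic Gly-Phe-AFC viability readout (25 uM final).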
S2 tox: Viability Counterscreen for Primary qHTS for Inhibitors of ATXN expression. AID 651635, 2014. hit rate 0.49% among 400,000. S2 cells (HEK-293 line with an ATXN2-luciferase reporter) viability, CellTiter-Fluor protease fluorescence, 24 h. Potency, µM (highest dose often 56.7 µM), actives largely listed as cytotoxic; further: nearly all actives have a fitted effect of over 40% in size
TGFb inhibitor: qHTS for Inhibitors of TGF-b | hit rate 1.2% among 410,000 | Potency, µM (series often up to 46.1 µM), inactives show at the top dose activity, negative = inhibition, usual class: inhibitors | HepG2 CAGA-GFP TGF-b/SMAD3 reporter, GFP fluorescence, 18 h; TGF-beta stimulated, 500 pg/mL final; further: on the % scale 0 is the no-effect control and ±100 the full control effect; nearly all actives have a fitted effect of over 65% in size
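TGF-beta reporter screen: HEPG2 CAGA-GFP, 1% FBS, 500 pg/mL TGF-beta final, 18 h; per-cell GFP summed per well; curves fitted and categorized by class.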
* hit, by the source's call; i = inactive; u = inconclusive; x = no result given. The call rests on the fitted dose curve; in most records, active means well fitted curve in the direction sought with a large enough effect; inconclusive means small, poorly fitted or top-dose-only effect, or another doubt; inactive means no such curve, though single readings can be large; an effect the other way counts as inactive or inconclusive. Potency means the concentration at half of the fitted maximal effect.

SMILES	Gal4-VP16 FLuc	RORgamma inh	HepG2 tox	ATXN2 expr inh	S2 tox	TGFb inhibitor
O=C(COC(=O)c1ccc([N+](=O)[O-])o1)Nc1ccc(N2CCOCC2)cc1	x	x	-19.9%	8.3%	i	-10.0%
CCc1ccc(OCC(=O)N/N=C(\C)c2ccc3c(c2)OCCO3)cc1	2.4%	33.0%	3.5%	-3.9%	u	1.7%
COCc1c(C(=O)N2CCN(C)CC2)cnn1-c1ncc2c(n1)-c1ccccc1CCC2	x	x	x	x	i	x
Cc1ccc(S(=O)(=O)NCc2nnnn2-c2ccc(F)cc2)cc1	x	x	16.7%	x	i	8.9%
O=C(C[n+]1ccccc1)Nc1c(Cl)cc(Cl)cc1Cl	u	u	-6.8%	-3.8%	i	11.1%
CCCn1c(=S)[nH]c2cc(C(=O)N3CCN(C4CCCCC4)CC3)ccc2c1=O	-12.0%	10µM*	-2.2%	-6.7%	i	-17.9%
Cc1cccc(-c2noc(CSc3nc(-c4ccc(F)cc4)cc(=O)[nH]3)n2)c1	x	x	-2.2%	x	x	-14.9%
CSc1ccc2cc(CNCc3ccccc3F)c(N3CCCC(CO)C3)nc2c1 (centres undefined)	x	x	x	x	i	x
O/N=C(\c1ccccn1)C1CC1c1ccccc1 (centres undefined)	-13.1%	12.6µM*	-3.3%	4.8%	i	-1.7%
Cc1ccc(NC(=S)Nc2ccc(S(=O)(=O)Nc3ncccn3)cc2)cc1Cl	u	31.6µM*	x	x	x	x
CCOC(=O)C(CC)/C(C)=N\NC(=O)c1ccccc1O (centres undefined)	12.6µM*	10µM*	-44.7%	-19.5%	u	-22.0%
Cc1cc(C)n(-c2nc(NC(C)C)nc(NC(C)C)n2)n1	2.51µM*	0.562µM*	0.1%	-16.8%	i	u
O=C(O)c1ccc2c(c1)nc(Nc1cccc(Cl)c1)c1ccncc12	x	x	x	9.68µM*	x	x
COc1ccc(OC)c(-n2c(-c3ccccc3)n[nH]c2=S)c1	u	10µM*	-18.8%	1.3%	i	-23.7%
CC(C)CN(CC(C)C)C(=S)NC1CCCCC1	7.08µM*	2.82µM*	-76.4%	-4.5%	i	4.8%
Cc1cc(C(=O)CSc2nc3ccccc3[nH]2)c(C)n1Cc1ccco1	15.8µM*	u	3.6%	18.6%	u	u
O=C(CSc1oc(-c2ccco2)nc1S(=O)(=O)c1ccc(Br)cc1)c1ccc(Cl)cc1	x	x	-15.8%	2.9%	i	-24.4%
C=CCn1c(-c2ccccn2)n[nH]c1=S	x	x	-20.8%	-11.9%	u	-6.9%
CC(=O)O[C@H]1C[C@@H]2CC[C@@H]3[C@H](CC[C@@]4(C)[C@H]3C[C@H](N3CC[N+](C)(C)CC3)[C@@H]4OC(C)=O)[C@@]2(C)C[C@@H]1N1CC[N+](C)(C)CC1	x	x	x	x	i	x
COc1ccc(C2C(C(=O)c3ccccc3)=C(C)Nc3nc4ccccc4n32)c(OC)c1 (centres undefined)	-1.6%	6.31µM*	-4.1%	-1.2%	i	u
COc1ccc(CC(=O)NNC2=Nc3cccc4cccc2c34)cc1OC	-20.7%	u	-12.2%	x	u	-11.0%
O=C(NNc1ncccc1Cl)c1c(Cl)cccc1Cl	14.1µM*	3.98µM*	9.7%	-12.5%	i	-13.0%
Cc1ccc(C(=O)NN2C(=O)/C(=C/c3cn(C)c4ccccc34)SC2=S)cc1	-14.1%	10.0%	-27.3%	-8.7%	i	-1.4%
COC(=O)CCC(=O)NC(=S)Nc1c(C)cccc1C	u	u	-33.6%	-8.8%	i	3.6%
CN1CCN(C(=S)NC(=O)c2ccc(Cl)cc2)CC1	1µM*	0.398µM*	1.2%	-2.1%	i	-9.9%
